The text below walks through data of the supplement of paper PMC3414501.

Counter-ions that a name gives are not always drawn.

Assay [1] concerns S. cerevisiae SK1 pCDA2-eGFP (USY613), sporulating. Description: CDA2-GFP sporulation assay sensitivity score (z-score vs DMSO controls); higher = stronger inhibition of sporulation, active = hit call of the paper.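 Note: active if sensitivity score above 5.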
The test system of assay [2] is S. cerevisiae NKY1551 his4x/his4B, sporulating. As to the kind of experiment: HIS4 meiotic recombination assay sensitivity score (z-score vs DMSO controls); higher = stronger inhibition of sporulation/recombination, active = hit call of the paper.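 Note: active if sensitivity score above 5.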
Assay [3] has as its system S. cerevisiae AD1-9 (efflux-pump deficient), vegetative growth in YPD. As to the kind of experiment: growth sensitivity score (doubling time z-score vs DMSO controls); higher = slower growth, strongly negative scores also mark growth inhibition (complete suppression), active = hit call of the paper. Summed up: (§1)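 Rich medium in microtiter plates was seeded with Saccharomyces cerevisiae strains BY4741 and AD1-9 at an OD600 of 0.065, and compounds were added as a 1:100 dilution of DMSO stock. A Tecan GENios reader recorded optical density every 15 min for 24 hours, with eight solvent-only wells in each experiment. Average doubling time was the time to reach a set generation point divided by generation number. The growth sensitivity score was the compound mean minus the solvent-only mean, divided by the solvent-only standard deviation.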

The test system of assay [4] is S. cerevisiae BY4741 (wild-type), vegetative growth in YPD. The assay is described as above. Summed up: as §1

Regarding `CCOC(=O)O[C@]1(C(=O)OCCl)CC[C@H]2[C@@H]3CCC4=CC(=O)C=C[C@]4(C)[C@H]3[C@@H](O)C[C@@]21C` [Loteprednol etabonate] (stock concentration (mM, diluted 1:100): 10), the “CDA2-GFP sporulation assay sensitivity score” value in assay [1] is 0 (inactive). In assay [2], the “HIS4 meiotic recombination assay sensitivity score” value was -0.2 (inactive). Further, the growth sensitivity score is 5.74 (active) in assay [3] and 0.91 (inactive) in assay [4].
`Cn1c(NCCN(CCO)CCCc2ccc([N+](=O)[O-])cc2)cc(=O)n(C)c1=O` [Nifekalant hydrochloride] (stock concentration (mM, diluted 1:100): 9.2): the “CDA2-GFP sporulation assay sensitivity score” value in assay [1] was 0.47 (inactive). Moreover, the “HIS4 meiotic recombination assay sensitivity score” value in assay [2] is -0.61 (inactive). The growth sensitivity score in assay [3] was 0.65 (inactive); in assay [4] it was -0.07 (inactive).
With `O=C(CCNNC(=O)c1ccncc1)NCc1ccccc1` [Nialamide] (stock concentration (mM, diluted 1:100): 10), the “CDA2-GFP sporulation assay sensitivity score” value in assay [1] was 1.74 (inactive). For the same compound, the “HIS4 meiotic recombination assay sensitivity score” value in assay [2] is -1.89 (inactive). In addition, the growth sensitivity score in assay [3] was -0.06 (inactive); in assay [4], 0.19 (inactive).
For `COc1ccc(C2CNC(=O)C2)cc1OC1CCCC1` (stereo not drawn) [Rolipram] (stock concentration (mM, diluted 1:100): 10), the “CDA2-GFP sporulation assay sensitivity score” value in assay [1] is -2.81 (inactive). The “HIS4 meiotic recombination assay sensitivity score” value in assay [2] is -0.47 (inactive). In addition, the figures for the growth sensitivity score in assay [3] and in assay [4] were -1.05 (inactive) and -0.71 (inactive), respectively.
In the case of `COc1ccc2[nH]c([S+]([O-])Cc3ncc(C)c(OC)c3C)nc2c1` (stereo not drawn) [Esomeprazole mg] (stock concentration (mM, diluted 1:100): 4.8), the “CDA2-GFP sporulation assay sensitivity score” value in assay [1] is 3.2 (inactive). Also, the “HIS4 meiotic recombination assay sensitivity score” value in assay [2] was 0.32 (inactive). Besides, the growth sensitivity score was -2.89 in assay [3] and 0.69 (inactive) in assay [4].
`O=C(O[C@H]1[C@H](Oc2ccccc2COC(=O)C2(O)C=CCCC2=O)O[C@H](CO)[C@@H](O)[C@@H]1O)c1ccccc1` (stereo partly drawn) [Tremulacin] (stock concentration (mM, diluted 1:100): 10): the “CDA2-GFP sporulation assay sensitivity score” value in assay [1] was 3.04 (inactive). The “HIS4 meiotic recombination assay sensitivity score” value in assay [2] is -1.23 (inactive). Besides, the growth sensitivity score was -1.16 (inactive) in assay [3] and -0.72 (inactive) in assay [4].
For `Nc1c2c(nc3ccccc13)CCCC2` [Tacrine hydrochloride] (stock concentration (mM, diluted 1:100): 9) the same measures were 10.2 (active), -2.37 (inactive), -5.79 and 2.93 (active).
As for `CNCCCCOc1ccccc1Cc1ccccc1` [Bifemelane] (stock concentration (mM, diluted 1:100): 10), in assay [1], the “CDA2-GFP sporulation assay sensitivity score” value was 1.21 (inactive). In addition, in assay [2], the “HIS4 meiotic recombination assay sensitivity score” value was 9.23 (active). The growth sensitivity score was 127 (active) in assay [3] and 3.54 (active) in assay [4].
The like results for `O=c1cnn([C@@H]2O[C@H](CO)[C@@H](O)[C@H]2O)c(=O)[nH]1` [6-Azauridine] (stock concentration (mM, diluted 1:100): 10) were, in that order, 0.6 (inactive), -1.27 (inactive), 0.13 (inactive) and 0.64 (inactive).
For `NC1CCN(c2nc3c(cc2F)c(=O)c(C(=O)O)cn3-c2ccc(F)cc2F)C1` (stereo not drawn) [Tosufloxacin tosylate] (stock concentration (mM, diluted 1:100): 7) the same measures were 1.34 (inactive), -2.15 (inactive), 1.02 (inactive) and -0.39 (inactive).
In the case of `COc1cc(C[C@@H](CO)[C@H](CO)Cc2ccc(O)c(OC)c2)ccc1O` [Secoisolariciresinol] (stock concentration (mM, diluted 1:100): 10), the “CDA2-GFP sporulation assay sensitivity score” value in assay [1] was -0.44 (inactive). For the same compound, the “HIS4 meiotic recombination assay sensitivity score” value in assay [2] was -0.73 (inactive). Also, the results for the growth sensitivity score in assay [3] and in assay [4] were 0.75 (inactive) and -0.92 (inactive), respectively.
For `CCC1=C[C@H]2CN(C1)Cc1c([nH]c3ccccc13)[C@@](C(=O)OC)(c1cc3c(cc1OC)N(C)[C@H]1[C@@](O)(C(=O)OC)[C@H](OC(C)=O)[C@]4(CC)C=CCN5CC[C@]31[C@@H]54)C2` [Vinorelbine bitatrate] (stock concentration (mM, diluted 1:100): 7.2), the “CDA2-GFP sporulation assay sensitivity score” value in assay [1] is 1.77 (inactive). In assay [2], the “HIS4 meiotic recombination assay sensitivity score” value is -0.36 (inactive). Moreover, the growth sensitivity score is -3.29 in assay [3] and -1.83 (inactive) in assay [4].
For `Clc1ccc2c(c1)CCc1cccnc1C2=C1CCNCC1` [Desloratadine] (stock concentration (mM, diluted 1:100): 10), the “CDA2-GFP sporulation assay sensitivity score” value in assay [1] was 8.67 (inactive). For the same compound, the “HIS4 meiotic recombination assay sensitivity score” value in assay [2] is 1.24 (inactive). Moreover, the growth sensitivity score was 60.1 (active) in assay [3] and -0.47 (inactive) in assay [4].
On to `CC[C@H](C)C(=O)O[C@H]1C[C@H](O)C=C2C=C[C@H](C)[C@H](CC[C@@H](O)C[C@@H](O)CC(=O)O)[C@H]21` [Pravastatin sodium] (stock concentration (mM, diluted 1:100): 9.5), for which the “CDA2-GFP sporulation assay sensitivity score” value in assay [1] was -1.3 (inactive). In addition, the “HIS4 meiotic recombination assay sensitivity score” value in assay [2] was -0.46 (inactive). The growth sensitivity score was 13.6 (active) in assay [3] and 0.4 (inactive) in assay [4].
For `CCCCCCNC(=O)n1cc(F)c(=O)[nH]c1=O` [Carmofur] (stock concentration (mM, diluted 1:100): 10.3) the same measures were 0.49 (inactive), -2.78 (inactive), 22.8 (active) and 37.2 (active).
In the case of `O=C1[C@H](CC[C@H](O)c2ccc(F)cc2)[C@@H](c2ccc(O)cc2)N1c1ccc(F)cc1` [Ezetimibe] (stock concentration (mM, diluted 1:100): 10), in assay [1], the “CDA2-GFP sporulation assay sensitivity score” value is -0.54 (inactive). Also, in assay [2], the “HIS4 meiotic recombination assay sensitivity score” value was -0.94 (inactive). Also, in assay [4], the growth sensitivity score was -0.7 (inactive).
